The list is not random: actives were taken first. Their share in the collection is about 1.1%.
RXFP1 antagonist = antagonists of human relaxin receptor RXFP1 | activity change, negative = inhibition, % at 57.5 µM | 350,000 tested, 0.59% active | AID 1259400 | HEK293-RXFP1, relaxin-stimulated cAMP HTRF, 30 min; stronger effect = lower value;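 active means activity change of -60% or lower, but not beyond a set lower limit; inconclusive means change between -60% and -40%, or beyond the set limit; inactive means change above -40%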; further: on the % scale 0 is the no-effect control and ±100 the full control effect
RXFP1 ag = RXFP1 (human) receptor agonism | 370,000 tested, 0.3% active | Q9HBX9 | AID 2676 | Potency, µM (highest dose often 57.5 µM), for inactives: top-dose activation, actives largely listed as activators | HEK293T-RXFP1 cAMP TR-FRET, 30 min; response scale: percent of porcine relaxin response, buffer zero; active means well fitted activation curve with a large enough effect; inconclusive means small, poorly fitted or top-dose-only effect; further: potency means the concentration at half of the fitted maximal effect; on the % scale 0 is the no-effect control and ±100 the full control effect; nearly all actives have a fitted effect of over 60% in size
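HEK293 cells stably expressing RXFP1, treated 30 min at 37C with compounds plus PDE4 inhibitor Ro 20174; cAMP measured by HTRF TR-FRET. Normalized to buffer and 29 nM porcine relaxin; EC50 by Hill fit.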
TRPV1 PAM = potentiators of human vanilloid receptor 1 (TRPV1); Q8NER1; 320,000 tested, 0.02% active; potentiation, % at 8.33 µM; TRPV1-expressing cells, Fluo-8 calcium influx, capsaicin EC20 potentiation; in the data active means potentiation above about 80%; inconclusive means between about 30% and that limit; further: 0% is about no effect
Target sequence (Q8NER1 whole entry, looked up): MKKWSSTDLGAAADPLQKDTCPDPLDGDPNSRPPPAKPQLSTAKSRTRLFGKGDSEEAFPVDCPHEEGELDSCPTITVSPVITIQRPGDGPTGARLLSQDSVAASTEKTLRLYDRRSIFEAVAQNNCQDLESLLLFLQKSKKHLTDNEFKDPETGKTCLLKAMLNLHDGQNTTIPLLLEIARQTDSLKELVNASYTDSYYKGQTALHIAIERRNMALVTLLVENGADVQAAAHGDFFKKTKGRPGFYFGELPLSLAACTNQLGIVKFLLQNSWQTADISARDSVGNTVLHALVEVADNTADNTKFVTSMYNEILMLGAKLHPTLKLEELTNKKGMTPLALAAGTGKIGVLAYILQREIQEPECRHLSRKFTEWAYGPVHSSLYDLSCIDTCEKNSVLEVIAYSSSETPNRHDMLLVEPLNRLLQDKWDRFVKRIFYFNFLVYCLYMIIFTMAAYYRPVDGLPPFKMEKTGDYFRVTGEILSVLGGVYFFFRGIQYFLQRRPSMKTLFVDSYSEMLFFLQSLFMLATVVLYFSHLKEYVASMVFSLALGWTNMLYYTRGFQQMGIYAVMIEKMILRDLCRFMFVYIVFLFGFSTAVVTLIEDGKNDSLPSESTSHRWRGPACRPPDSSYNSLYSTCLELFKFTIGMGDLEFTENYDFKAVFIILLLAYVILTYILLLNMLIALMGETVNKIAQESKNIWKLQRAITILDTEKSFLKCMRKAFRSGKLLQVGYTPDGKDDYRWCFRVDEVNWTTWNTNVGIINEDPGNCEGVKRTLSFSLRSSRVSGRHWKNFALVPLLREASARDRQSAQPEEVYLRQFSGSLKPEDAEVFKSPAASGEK
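Fluo-8 calcium influx in TRPV1-expressing cells, kinetic read (ex 480/em 520 nm). Compound added and read 3 min for agonist activity, followed by capsaicin at EC20 final and 2 min further read for enhancement.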
TRPV1 ag = human TRPV1 agonism | TRPV1-expressing cells, Fluo-8 calcium influx, agonist mode | activation, % at 8.33 µM | 320,000 tested, 0.19% active; in the data active means activation above about 80%; inconclusive means between about 30% and that limit; further: 0% is about no effect
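TRPV1-expressing cells were cultured overnight at 35.5C and loaded with Fluo-8 calcium dye for 40 to 90 min at room temperature. After a 10 s baseline, compound was added and calcium influx was read kinetically for 3 min (ex 480/em 520 nm).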
gsp ag = agonists of gsp mutant (McCune-Albright syndrome); Potency, µM (top dose mostly 76.9 µM), without a hit: at the top dose activation (cAMP increase), hits mostly activators; AID 624287; 340,000 tested, 0.13% active; gsp mutant cells, cAMP HTRF, 30 min; active means well fitted activation curve with a large enough effect; inconclusive means small, poorly fitted or top-dose-only effect, or another doubt; inactive means no such curve, though single readings can be large or run the other way; cell line not stated here;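 further: phosphodiesterase inhibitor Ro 20-1724 added with compounds to block cAMP breakdown; potency means the concentration at half of the fitted maximal effect; nearly all actives have a fitted effect of over 60% in size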
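Cells stably selected in G418 were plated at 2000/well, grown 16-24 hr, then given compounds in DMSO with the PDE inhibitor […] (300 uM solution added) for 30 min at 37C; cAMP was read by HTRF.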
gsp antag = antagonizes gsp, the McCune-Albright syndrome mutation. gsp-mutant cells, cAMP HTRF, 30 min. Potency, µM (top dose mostly 76.9 µM), without a hit: at the highest dose activity change, negative = inhibition, actives largely listed as inhibitors. 340,000 tested, 0.4% active; calls by dose curve; cell line not stated here;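 further: intracellular cAMP measured with PDE inhibitor Ro 20-1724 present during compound exposure; potency means the concentration at half of the fitted maximal effect; on the % scale 0 is the no-effect control and ±100 the full control effect; nearly all actives have a fitted effect of over 65% in size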
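Cells in G418 medium, seeded 16-24 h, 37C; buffer exchange to DPBS + 1 mM CaCl2, 0.5 mM MgCl2, 0.05% BSA; cpds in DMSO + […] (300 uM stock), 30 min 37C; HTRF cAMP detection.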
Numbers without * were called inactive; ? = inconclusive; . = no result shown; [ ] = remark or other dose.

SMILES	RXFP1 antagonist	RXFP1 ag	TRPV1 PAM	TRPV1 ag	gsp ag	gsp antag
COc1ccc(NC(=O)CNC(=O)Cn2cnc3sc4c(c3c2=O)CCCC4)cc1OC	12.7	17.1%	8.5	1.1	?	5.9%
CCOC(=O)c1c(NC(=O)CCC(=O)O)sc2c1CCCCC2	8.4	2.1%	3.2	-8.0	13.5%	-13.4%
CN(CC(=O)Nc1nc2ccccc2s1)S(=O)(=O)c1ccc(Cl)cc1	-17.8	0.2%	0.9	11.7	-6.7%	31.6µM*
CCc1ccc(NC(=O)c2sc3nc(C)c(Cl)c(C)c3c2N)cc1	.	5.3%	.	.	.	.
O=C(NC(Sc1ccc(Cl)cc1)C(=O)O)c1ccccc1 (stereo not given)	-8.7	.	.	.	-41.6%	.
Cc1cccc(N2CCN(C(=O)c3nn(C)c4c3CSc3ccccc3-4)CC2C)c1 (stereo not given)	-37.1	-3.6%	.	.	.	.
CCN(CC)CCn1c(SCC(=O)Nc2cccc(OC)c2)nc2c(sc3ccccc32)c1=O	-24.5	0.8%	4.4	-3.1	-5.1%[15.4 µM]	-16.9%
COCCNCCOc1ccc(C)cc1[N+](=O)[O-]	9.9	-4.8%	-4.9	-0.3	-5.4%	50.1µM*
Oc1ccc(CNCc2ccc3c(c2)OCO3)c2cccnc12	.	-1.8%	.	.	.	.
NC(=S)N/N=C1\CC(c2ccc3c(c2)OCCCO3)Oc2ccc(F)cc21 (stereo not given)	-61.3*	-5.5%	9.5	-6.6	-14.1%	-32.9%
O=C(CCCCCn1c(=S)[nH]c2ccc(N3CCOCC3)cc2c1=O)NCc1ccc2c(c1)OCO2	?	?	2.2	-0.3	13.4%[15.4 µM]	-10.4%
Cc1nnc2ccc(-c3cccc(NC(=O)c4ccc(Br)o4)c3)nn12	-75.2*	10.0%	3.7	-2.2	?	-14.3%
C=C(C)c1cc2c(ccc3ccc(=O)oc32)o1	.	.	.	.	.	-3.9%
CC(=O)OCCCNc1cc(Sc2nc3ccccc3s2)c2nonc2c1[N+](=O)[O-]	-16.5	8.8%	-12.5	-2.5	13.3%	12.8%
COc1cc(CN2CCC(n3nccc3NC(=O)c3ccccc3OC)CC2)ccc1F	-25.1	-1.0%	-6.0	3.8	-6.4%	-9.6%
Nc1nnc(SCC(=O)Nc2cc(S(=O)(=O)N3CCOCC3)ccc2N2CCCC2)s1	7.1	9.1%	-5.7	1.5	20.1%	9.1%
COc1ccc(OC)c(S(=O)(=O)N2CCC(C(=O)Nc3ccc(C)c(C)c3)CC2)c1	-0.7	-0.1%	-5.2	2.4	8.9%	28.2µM*
Cc1cccc(N2CCN(C(=O)c3cc4ccc5cccnc5c4[nH]3)CC2C)c1 (stereo not given)	-61.5*	-3.5%	.	.	.	.
CCOC(=O)N1CCN(C(=O)c2cc3c(s2)-c2ccccc2OC3)CC1	.	?	-22.3	?	14.4%	-6.1%
O=C(C[C@@H]1C[C@H]2c3cc(NC(=O)C4CCC4)ccc3O[C@H]2[C@@H](CO)O1)NCc1ccc(-c2ccccc2)cc1	-2.9	.	.	.	31.6µM*	.
N#CC(C#N)=C(Nc1ccc(F)cc1)SCc1cccc(F)c1	12.8	0.7%	9.0	12.9	0.8%	31.6µM*
Fc1ccccc1CNC(=S)NCc1ccc(Cl)cc1	-8.4	2.6%	9.2	84.1*	-36.7%	7.9%
CC(C)c1ccc(C2(C)NC(=O)N(CC(=O)NCC3COc4ccccc4O3)C2=O)cc1 (stereo not given)	-3.1	-1.8%	-2.6	22.6	1.4%	-9.5%
Cc1cccc(C(=O)NC(=S)NNC(=O)c2ccc(Cl)cc2)c1	-96.5*	-0.3%	-32.3	?	3.3%	-3.9%
CC(=O)N1CCCc2cc(S(=O)(=O)N3CCCC(C(=O)N4CCN(c5ccccc5)CC4)C3)ccc21 (stereo not given)	-3.8	-1.0%	-2.5	2.9	-2.8%	35.5µM*
SMILES	RXFP1 antagonist	RXFP1 ag	TRPV1 PAM	TRPV1 ag	gsp ag	gsp antag
COCC(=O)N1CCC(Oc2ccc(C(=O)N(C)Cc3nccs3)cc2)CC1	10.9	-0.1%	5.9	1.6	-17.4%[15.4 µM]	6.8%
COc1ccc(CC(=O)NCc2ccc(-n3cccc3)cc2)cc1OC	-3.0	0.6%	-24.1	80.8*	-6.7%[15.4 µM]	9.8%
Cc1cccc(NC(=O)CN(C)S(=O)(=O)c2ccc(Cl)cc2)n1	-7.5	0.0%	22.6	-2.2	-5.4%	10.6%
CCN(CC)S(=O)(=O)c1ccc(-c2nnc(SCC(=O)N3c4ccccc4CC3C)n2CC)cc1 (stereo not given)	-0.1	-0.3%	4.0	0.6	-0.4%	28.2µM*
COc1ccc(OC)c(NC(=O)CSc2ncnc3sc(C)cc23)c1	-34.3	.	.	.	6.8%[15.4 µM]	8.3%
O=C(Nc1sc2c(c1C(=O)O)CCC2)C(=O)N1CCOCC1	-1.9	-0.1%	-4.8	1.6	12.7%	?
O=C(Nc1ccccc1)N1CCN(c2nc(-c3ccccc3)ns2)CC1	-17.7	1.4%	-4.3	?	8.9%[15.4 µM]	35.5µM*
C=C1C(=O)C23C(O)C1CCC2C12CCCC(C)(COC(C)=O)C1C(O)C3(O)OC2 (stereo not given)	-116.6*	.	.	.	-3.1%	-4.5%
C=CCNC(=O)C1CCN(S(=O)(=O)c2ccc3ccccc3c2)CC1	3.9	-1.8%	-6.5	0.5	16.9%	-8.6%
O=C(/C=C/c1ccccc1)Nc1cccnc1Cl	0.7	-0.3%	-30.4	84.2*	-6.4%[15.4 µM]	-0.2%
COCCCN1C(=O)C(O)=C(C(=O)c2ccc(C)o2)C1c1cccc(Br)c1 (stereo not given)	21.7	?	-2.9	-3.5	12.6µM*	10.7%
O=C1c2[nH]nc(-c3ccccc3O)c2C(c2ccc(Cl)cc2)N1Cc1ccco1 (stereo not given)	-110.8*	-0.1%	.	.	.	.
CC(CCc1ccccc1)NC(=O)CN1C(=O)NC2(CCCCC2)C1=O (stereo not given)	-12.0	1.1%	-2.3	0.9	-1.2%[15.4 µM]	-4.9%
CCOC(=O)N1CCN(C(=O)CSCC(=O)Nc2nc(-c3ccc4c(c3)OCO4)cs2)CC1	2.3	0.0%	28.1	-2.5	-19.0%	35.5µM*
C=Cc1ccc2c(c1)N(C)C(=C)S2	-119.3*	0.6%	-1.5	-0.9	-11.4%	10.6%
Cc1ccccc1-c1nnn(Cc2cccc(S(=O)(=O)N3CCOCC3)c2)n1	1.0	1.1%	-9.7	2.7	2.9%	35.5µM*
Nc1nc(=O)n([C@@H]2O[C@H](CO)[C@@H](O)[C@@H]2F)cc1I	3.5	.	.	.	.	.
CCc1ccccc1NC(=O)c1ccc(Cn2nc(N3CCN(c4ccccc4)CC3)ccc2=O)o1	-22.7	-0.4%	.	.	.	.
CCc1ccc(-n2nc(C)c3c(C(=O)Nc4ccc(Cl)cc4)cc(C)nc32)cc1	-17.9	-1.4%	.	.	.	.
C/C(=N\NC(=O)c1nnn(-c2nonc2N)c1CN(C)c1ccccc1)c1ccc(O)cc1	1.5	-0.1%	9.4	0.8	-18.0%	-30.0%
CC1CCN(S(=O)(=O)c2ccc3c(c2)CCN3C(=O)Nc2ccc(Br)cc2)CC1	-4.3	0.5%	.	.	.	.
CCOC(=O)c1cnc2ccc(C)cc2c1Nc1ccc(N2CCOCC2)cc1	-100.7*	0.6%	-18.9	?	-14.3%	?
